Test results reported in PubChem BioAssay (NCI).
About 83,000 compounds went through this panel and 20% of them were active in at least one assay; those are over-represented in the sample as a whole.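 Assay: single dose, 48 h. Readout: percent growth (0 = no net growth; negative = cell death). Active: <10.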 Values without a mark were called inactive. Activity calls are given as the source filed them.

Tests used:
Test in all cases: NCI-60 one-dose screen, 48 h (100 = growth as untreated, 0 = no growth, -100 = all killed)
Settings in all cases: 10 µM unless noted
[1] = system: T-47D breast
[2] = system: BT-549 breast
[3] = system: MDA-MB-435 melanoma
[4] = system: SW-620 colon
[5] = system: MCF7 breast
[6] = system: HCT-116 colon
[7] = system: HCC-2998 colon
[8] = system: KM12 colon

Compound | growth [1] | growth [2] | growth [3] | growth [4] | growth [5] | growth [6] | growth [7] | growth [8]
CCN(CC)c1nc(SCc2ccccc2Cl)ncc1C | 86.3% | 134% | 108% | 105% | 106% | 94.2% | 106% | 108%
CCCCCCCCCCCCCCCCCCOc1ccccc1CC(=O)NCC[N+]1(C)CCCC1 | 69.9% | 67.2% | 67.4% | 64.7% | 53.1% | 55.9% | 32.7% | 18.9%
COC(=O)c1n[nH]c2ccc3nc(-c4cn[nH]c4C(F)(F)F)c4c(c3c12)CCCC4 | 57% | 35.5% | 39.3% | 28.3% | 53% | 22.9% | 15.7% | 26.8%
CCOC(=O)c1c(C)c2c(n1C)CSc1cc(C(=O)c3ccccc3)c(=O)[nH]c1-2 | 72.3% [100 µM] | 93.7% [100 µM] | 84.6% [100 µM] | 93.8% [100 µM] | 90.6% [100 µM] | 85.8% [100 µM] | 106% [100 µM] | 97.4% [100 µM]
CC1(C)c2[nH]c3ccccc3c2C[C@]2(C)[C@H]3CC=C4[C@@H]5C[C@@](C)(C(N)=O)CC[C@]5(C)CC[C@@]4(C)[C@]3(C)CC[C@@H]12 | 9.07% (active) | 58.7% | 59.3% | 61.2% | 29.3% | 40.9% | 69.6% | 58.2%
O=c1c2cc(-c3ccccc3)sc2nc2sc(-c3ccccc3)nn12 | 99.3% | 118% | 105% | 103% | 97.6% | 102% | 101% | 101%
C#CCOc1ccc2ncnc(Nc3ccc(NC(=O)CCl)cc3)c2c1 | 16.2% | -19.5% (active) | 17.7% | -13.9% (active) | 5.26% (active) | 0.822% (active) | 65.2% | 8.97% (active)
O=C(Cc1ccccc1)Nc1nc(O)c(/C=C2\C(=O)C=Cc3ccccc32)s1 | 90% | 98.9% | 101% | 95.7% | 101% | 90.1% | 110% | 106%
CC1=Nc2cnc(Nc3ccc(OCCN4CCCCC4)cc3)nc2Nc2ccccc21 | 66.4% | 78.6% | 56.3% | 62.3% | 67.6% | 64.1% | 67% | 12.8%
CCCCOC(=O)OCc1cc(=O)c(O)co1 | 90.8% | 110% | 102% | 103% | 94.5% | 106% | 106% | 104%
O=[N+]([O-])c1ccc(S(=O)(=O)N2CCN(C3=NS(=O)(=O)c4ccccc4N3c3ccccc3)CC2)cc1 | 115% | 99.8% | 97.2% | 103% | 101% | 91.2% | 91.3% | 110%
CN1C(=O)/C(=C/c2cn(-c3ccccc3)nc2-c2ccccc2)SC1=S | 96.1% | 106% | 99.5% | 98.8% | 83.6% | 99.8% | 115% | 102%
O=C(OCc1ccc2cccc(O)c2n1)N1CCN(C(=O)c2cc3cc(F)ccc3[nH]2)CC1 | -68.3% (active) | -57.4% (active) | -89.8% (active) | -62.8% (active) | -28% (active) | -78.8% (active) | -4.94% (active) | -48.1% (active)
CCOC(=O)c1c(C)nc2c(c1N)CC(=O)N2Cc1cc(F)cc(Cl)c1 | 76.3% | 96.3% | 92% | 103% | 84.9% | 79.9% | 113% | 97%
Cn1ccnc1C(=O)C(=O)Nc1ccc(CC(=O)Nc2ccccc2)cc1 | 112% | 103% | 101% | 102% | 92.1% | 114% | 106% | 105%
CC1=C(Nc2ccc(N3CCN(C)CC3)cc2)C(=O)c2cncnc2C1=O | -44.2% (active) | 101% | -83.7% (active) | 75.8% | 61.9% | 6.39% (active) | 126% | 91.2%

Compound | growth [1] | growth [2] | growth [3] | growth [4] | growth [5] | growth [6] | growth [7] | growth [8]
COc1ccc(C2c3sc4c(F)cccc4c3Oc3nc[nH]c(=O)c32)cc1 (configuration not stated) | 70.5% | 84.6% | 82.1% | 89.7% | 45.7% | 79.9% | 91.7% | 81.7%
C/C(=N\NC(=O)c1ccccc1O)c1cccc(/C(C)=N/NC(=O)c2ccccc2O)n1 | 41.8% | -2.08% (active) | 40% | 31.2% | 44.3% | 27.1% | 18.4% | 22.6%
Cc1ccc(Sc2nnc(/N=C3\C(=O)Nc4ccccc43)s2)cc1 | 107% | 116% | 103% | 96.2% | 101% | 104% | 116% | 98.1%
COC1=CC(c2ccc[nH]2)=N/C1=C\c1[nH]c(C)c(C(=O)OCc2ccccc2)c1C | -73.4% (active) | -13.8% (active) | -69.7% (active) | -25.5% (active) | -76.3% (active) | -75.4% (active) | -54.5% (active) | -71.3% (active)
COc1ccc(C(=O)C2C(c3ccc(OC)cc3)CN(C)C23C(=O)Nc2ccccc23)cc1 (configuration not stated) | 85.8% | 105% | 97.6% | 95.2% | 98.8% | 84.4% | 88.4% | 93.9%
CNc1nc(S(=O)c2ccc(C#N)cc2)nc2ccccc12 (configuration not stated) | 62.4% | 74.6% | 88% | 76% | 72.1% | 51.4% |  | 99%
CN1C(=O)/C(=C/c2ccc(C(=O)Nc3ncc(Cc4ccc(Cl)cc4)s3)cc2)SC1=S | 37.8% | 46.7% | -32% (active) | 28.9% | 55.5% | 24.2% | 59.3% | 21.1%
C=C(C)[C@@H]1CC[C@]2(C(=O)N3CCN(C)CC3)CC[C@]3(C)[C@H](CC[C@@H]4[C@@]5(C)CC(=C/c6ccncc6)/C(=N/O)C(C)(C)[C@@H]5CC[C@]43C)[C@@H]12 | 71.9% | 82.7% | 86.6% | 72.8% | 66.8% | 56.1% | 82.7% | 72.1%
Cc1nc(-c2ccccc2)cc2c(O)c(C(=O)NN)[nH]c(=O)c12 | 92.4% | 193% | 109% | 97.5% | 77.8% | 110% |  | 115%
CCOC(=O)c1[nH]c(=O)c2c(C)nc(-c3ccccc3)cc2c1O | 101% | 146% | 109% | 98.3% | 92.7% | 95% |  | 110%
C=CCn1c(SCC(=O)NCc2cc(C)c(O)c(C)c2)nc2ccc(Cl)cc2c1=O | 103% | 113% | 107% | 102% | 91.3% | 102% | 110% | 104%
COc1ccc2[nH]cc(C(c3cc(F)cc(F)c3)c3c[nH]c4ccc(OC)cc34)c2c1 | 43.1% | 183% | 93.4% | 81.6% | 55.4% | 52.9% |  | 83.6%
CC(C)n1cnc2c(=S)nc[nH]c21 | 101% | 112% | 94.9% | 103% | 106% | 106% |  | 102%
O=C1c2cccc(NCCN=Cc3cc(O)ccc3O)c2C(=O)c2c(NCCN=Cc3cc(O)ccc3O)cccc21 | -2.29% (active) | 41.7% | -5.74% (active) | -68.7% (active) | -59.6% (active) | -17.3% (active) |  | -71.3% (active)
CCNC(=O)c1[nH]cc(-c2ccccc2)c1-c1cc(OC)c2c(c1OC)OCO2 | 87% | 98.4% | 103% | 97.6% | 101% | 90.7% | 104% | 121%
